PubChem BioAssay AID1159580 (chemical genetic matrix, 2015)
Where “and” joins values, the source holds several entries; their conditions need not be identical. Equal entries are not always repeated. The whole screen tested about 5,500 compounds, of which about 2,000 (36%) were called active. Inconclusive results (about 18%) are left out. Cut-off read from the data, not from the text of the source: active = normalized growth mostly below about 0.91 (no sharp cut-off); inconclusive = no clear call, values can overlap the other calls; inactive = mostly above about 0.92. The list shows a part of the results.

Test: chemical genetic growth profiling, strain panel (AID 1159580);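 note: tested at 20 µM; growth read once vehicle control cultures reached saturation at 30 °C; 1 = growth at the plate median or of vehicle wells; lower values mean less growth of the strain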
Settings: S. cerevisiae deletion strains, growth OD

Measured: normalized growth

COc1cc2c(cc1OC)[C@@H]1C(=O)c3ccc4oc(C(C)C)cc4c3O[C@@H]1CO2
inactive: locus YAL021C, strain ccr4, hits give low values 0.983 | locus YAL026C, strain drs2, hits give low values 0.995 | locus YAL030W, strain snc1, hits give low values 1 | locus YBL061C, strain skt5, hits give low values 0.995 | locus YBR009C, strain hhf1, hits give low values 0.992 | locus YBR021W, strain FUR4, hits give low values 1.01 | locus YBR023C, strain chs3, hits give low values 0.996 | locus YBR171W, strain sec66, hits give low values 0.999 | locus YBR229C, strain ROT2, hits give low values 1.01 | locus YBR231C, strain swc5, hits give low values 0.992 | locus YBR279W, strain paf1, hits give low values 0.996 | locus YCL011C, strain gbp2, hits give low values 0.97 | locus YCL016C, strain dcc1, hits give low values 0.993 | locus YCL029C, strain bik1, hits give low values 1.07 | locus YCL061C, strain MRC1, hits give low values 0.981 | locus YCL069W, strain vba3, hits give low values 1 | locus YCR088W, strain abp1, hits give low values 0.993 | locus YDL005C, strain med2, hits give low values 0.981 | locus YDL035C, strain GPR1, hits give low values 1.02 | locus YDL040C, strain nat1, hits give low values 0.989 | locus YDL074C, strain BRE1, hits give low values 1.04 | locus YDL101C, strain DUN1, hits give low values 1.01 | locus YDL185W, strain tfp1, hits give low values 1.01 | locus YDL192W, strain arf1, hits give low values 1.04 | locus YDR001C, strain nth1, hits give low values 0.979 | locus YDR069C, strain doa4, hits give low values 1.08 | locus YDR101C, strain arx1, hits give low values 1.02 | locus YDR137W, strain rgp1, hits give low values 0.992 | locus YDR150W, strain NUM1, hits give low values 1.02 | locus YDR159W, strain sac3, hits give low values 0.985 | locus YDR162C, strain NBP2, hits give low values 1.04 | locus YDR195W, strain ref2 0.982 | locus YDR297W, strain sur2, hits give low values 1.02 | locus YDR318W, strain mcm21, hits give low values 1.04 | locus YDR334W, strain swr1, hits give low values 0.977 | locus YDR335W, strain msn5, hits give low values 0.986 | locus YDR388W, hits give low values 1.02 | locus YDR392W, strain spt3, hits give low values 0.996 | locus YDR502C, strain sam2, hits give low values 1.03 | locus YEL003W, strain gim4, hits give low values 1.01 | locus YEL037C, strain rad23, hits give low values 0.995 | locus YEL061C, strain CIN8 (second series), hits give low values 0.984 | locus YER015W, strain faa2, hits give low values 0.99 | locus YER016W, strain bim1, hits give low values 0.971 | locus YER110C, hits give low values 1 | locus YER111C, strain swi4, hits give low values 0.977 | locus YER155C, strain BEM2 (second series), hits give low values 0.973 | locus YER155C, strain BEM2, hits give low values 1.02 | locus YER167W, strain BCK2, hits give low values 1.02 | locus YFR010W, strain ubp6, hits give low values 0.998 | locus YGL078C, strain dbp3, hits give low values 1.03 | locus YGL086W, strain mad1, hits give low values 1.02 | locus YGL167C, strain pmr1, hits give low values 0.982 | locus YGL173C, strain kem1, hits give low values 0.975 | locus YGL227W, strain vid30, hits give low values 0.982 | locus YGL240W, strain doc1, hits give low values 0.991 | locus YGL248W, strain PDE1, hits give low values 1.01 | locus YGL253W, strain hxk2, hits give low values 0.991 | locus YGR078C, strain PAC10, hits give low values 1.02 | locus YGR135W, strain pre9, hits give low values 1.08 | locus YGR252W, strain gcn5, hits give low values 1.01 | locus YHR013C, strain ard1, hits give low values 0.973 | locus YHR027C, strain rpn1, hits give low values 1 | locus YHR030C, strain SLT2, hits give low values 0.999 | locus YHR079C, strain IRE1 (second series), hits give low values 1 | locus YHR079C, strain IRE1, hits give low values 0.985 | locus YHR094C, strain hxt1, hits give low values 1.02 | locus YHR129C, strain ARP1, hits give low values 1.02 | locus YHR142W, strain chs7, hits give low values 1.01 | locus YHR200W, strain rpn10, hits give low values 1.03 | locus YIL066C, strain RNR3, hits give low values 1.02 | locus YIL073C, strain SPO22, hits give low values 1.06 | locus YIL125W, strain kgd1, hits give low values 1 | locus YIR030C, strain dcg1, hits give low values 1.05 | locus YJL092W, strain hpr5, hits give low values 0.968 | locus YJL095W, strain BCK1 (second series), hits give low values 1.01 | locus YJL095W, strain BCK1, hits give low values 1.04 and 0.981 | locus YJL115W, strain asf1, hits give low values 0.957 | locus YJL129C, strain trk1, hits give low values 0.974 | locus YJL134W, strain LCB3, hits give low values 1.01 | locus YJL154C, strain vps35, hits give low values 0.984 | locus YJL164C, strain tpk1, hits give low values 1.03 | locus YJL166W, strain qcr8, hits give low values 0.975 | locus YJL168C, strain set2, hits give low values 1.01 | locus YJL187C, strain SWE1 (second series), hits give low values 1.02 | locus YJR043C, strain POL32, hits give low values 1.02 | locus YJR066W, strain TOR1, hits give low values 0.907 | locus YKL009W, strain mrt4, hits give low values 0.918 | locus YKL068W, hits give low values 0.996 | locus YKL085W, strain MDH1 (second series), hits give low values 0.989 | locus YKL085W, strain MDH1, hits give low values 0.989 | locus YKL160W, strain elf1, hits give low values 0.99 | locus YKL190W, strain CNB1, hits give low values 1.02 | locus YKR001C, strain vps1, hits give low values 1.02 | locus YKR026C, strain gcn3, hits give low values 1 | locus YKR091W, strain srl3, hits give low values 0.984 | locus YLL001W, strain dnm1, hits give low values 0.972 | locus YLL026W, hits give low values 0.976 | locus YLL041C, strain sdh2, hits give low values 1.02 | locus YLR027C, strain aat2, hits give low values 0.999 | locus YLR039C, strain RIC1, hits give low values 1.1 | locus YLR058C, strain SHM2, hits give low values 1.01 | locus YLR102C, strain apc9, hits give low values 1.02 | locus YLR113W, strain HOG1, hits give low values 1.05 | locus YLR221C, strain rsa3, hits give low values 0.959 | locus YLR258W, strain gsy2, hits give low values 0.992 | locus YLR262C, strain YPT6 (second series), hits give low values 1.02 | locus YLR262C, strain YPT6, hits give low values 1.06 | locus YLR268W, strain sec22, hits give low values 1.02 | locus YLR320W, strain mms22, hits give low values 0.986 | locus YLR330W, strain CHS5, hits give low values 1.02 | locus YLR342W, strain FKS1 (second series), hits give low values 1.03 | locus YLR342W, strain FKS1, hits give low values 0.982 | locus YLR357W, strain rsc2, hits give low values 0.986 | locus YLR370C, strain arc18, hits give low values 0.981 | locus YLR371W, strain rom2, hits give low values 1.06 | locus YLR384C, strain iki3, hits give low values 0.993 | locus YLR418C, strain cdc73, hits give low values 1.01 | locus YML016C, strain PPZ1, hits give low values 1.02 | locus YML032C, strain rad52, hits give low values 1.01 | locus YML120C, strain ndi1, hits give low values 0.99 | locus YML124C, strain tub3, hits give low values 1.03 | locus YMR058W, strain fet3, hits give low values 0.968 | locus YMR078C, strain ctf18, hits give low values 1.02 | locus YMR125W, strain sto1, hits give low values 0.976 | locus YMR129W, hits give low values 0.985 | locus YMR205C, strain PFK2, hits give low values 0.987 | locus YMR223W, strain ubp8, hits give low values 1.01 | locus YMR231W, strain pep5, hits give low values 0.985 | locus YMR307W, strain GAS1, hits give low values 0.974 | locus YNL067W, strain RPL9B, hits give low values 1.02 | locus YNL071W, strain lat1, hits give low values 1.05 | locus YNL183C, strain NPR1, hits give low values 0.956 | locus YNL209W, strain ssb2, hits give low values 0.993 | locus YNL233W, strain BNI4, hits give low values 1.05 | locus YNL248C, strain rpa49, hits give low values 0.976 | locus YNL250W, strain rad50, hits give low values 1.02 | locus YNL271C, strain bni1, hits give low values 1.02 | locus YNL298W, strain CLA4, hits give low values 1.03 | locus YNL307C, strain MCK1, hits give low values 1.03 | locus YNL322C, strain KRE1 (second series), hits give low values 1 | locus YNL322C, strain KRE1, hits give low values 1.01 | locus YNR049C, strain mso1, hits give low values 0.982 | locus YNR052C, strain pop2, hits give low values 1.01 | locus YOL006C, strain TOP1, hits give low values 1.11 | locus YOL012C, strain htz1 0.869 | locus YOL147C, strain pex11, hits give low values 1.04 | locus YOR001W, strain rrp6, hits give low values 0.979 | locus YOR061W, strain CKA2, hits give low values 1.02 | locus YOR069W, strain VPS5, hits give low values 1.01 | locus YOR070C, strain gyp1, hits give low values 0.987 | locus YOR080W, strain dia2, hits give low values 0.965 | locus YOR083W, strain WHI5, hits give low values 0.987 | locus YOR106W, strain vam3, hits give low values 0.991 | locus YOR136W, strain idh2, hits give low values 1 | locus YOR144C, strain elg1, hits give low values 1.02 | locus YOR184W, strain ser1, hits give low values 1.05 | locus YOR231W, strain MKK1, hits give low values 0.975 | locus YOR265W, strain rbl2, hits give low values 1 | locus YOR270C, strain vph1, hits give low values 1.07 | locus YOR290C, strain snf2, hits give low values 0.978 | locus YOR316C, strain cot1, hits give low values 1 | locus YPL051W, strain arl3, hits give low values 0.985 | locus YPL078C, strain atp4, hits give low values 0.989 | locus YPL106C, strain sse1, hits give low values 1.03 | locus YPL240C, strain hsp82, hits give low values 1 | locus YPL256C, strain CLN2, hits give low values 0.988 | locus YPR119W, strain clb2, hits give low values 1.01 | locus YPR141C, strain kar3, hits give low values 1.06 | locus YPR163C, strain tif3, hits give low values 1.02 | locus YPR167C, strain met16, hits give low values 1.05 | strain wtn01, hits give low values 1.04
